In PubChem BioAssay (NCI):
The panel holds about 83,000 compounds, 20% with a hit somewhere; the sample as a whole holds those more often.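 Activity criterion: percent growth below 10, measured after cells in 96-well plates were exposed to a single compound concentration for 48 hours.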 Unmarked numbers belong to inactive results. Calls of active or inactive are those of the source.

Legend:
Test in all cases: NCI-60 one-dose screen, 48 h (100 = growth as untreated, 0 = no growth, -100 = all killed)
Conditions in all cases: 10 µM unless noted
SR leukemia = tested on: SR leukemia
RPMI-8226 leukemia = tested on: RPMI-8226 leukemia
OVCAR-8 ovarian = tested on: OVCAR-8 ovarian
OVCAR-5 ovarian = tested on: OVCAR-5 ovarian
OVCAR-4 ovarian = tested on: OVCAR-4 ovarian
SK-OV-3 ovarian = tested on: SK-OV-3 ovarian
IGROV1 ovarian = tested on: IGROV1 ovarian
OVCAR-3 ovarian = tested on: OVCAR-3 ovarian
HS 578T breast = tested on: HS 578T breast
NCI/ADR-RES ovarian = tested on: NCI/ADR-RES ovarian
T-47D breast = tested on: T-47D breast
SW-620 colon = tested on: SW-620 colon
MCF7 breast = tested on: MCF7 breast
HCT-116 colon = tested on: HCT-116 colon
HCC-2998 colon = tested on: HCC-2998 colon
KM12 colon = tested on: KM12 colon
MDA-MB-435 melanoma = tested on: MDA-MB-435 melanoma

Structure (SMILES)	growth (SR leukemia)	growth (RPMI-8226 leukemia)	growth (OVCAR-8 ovarian) [%]	growth (OVCAR-5 ovarian) [%]	growth (OVCAR-4 ovarian) [%]	growth (SK-OV-3 ovarian) [%]	growth (IGROV1 ovarian)	growth (OVCAR-3 ovarian)	growth (HS 578T breast) [%]	growth (NCI/ADR-RES ovarian) [%]	growth (T-47D breast) [%]	growth (SW-620 colon) [%]	growth (MCF7 breast)	growth (HCT-116 colon)	growth (HCC-2998 colon)	growth (KM12 colon)	growth (MDA-MB-435 melanoma)
CC(=O)Nc1ccc(S(=O)(=O)NC(CCC(=O)Nc2ccc(Cl)cc2)C(=O)O)cc1 (configuration not stated)	77.9%	99.1%	97.4	77.7	94	93.7	112%	107%	98.4	100	80.4	99.6	84.8%	102%	103%	94.5%	
CCC(=O)Oc1cc(/C=C/C(=O)O[C@H]2C[C@H]3CN4CCc5c([nH]c6cc(OC)ccc56)[C@@H]4C[C@@H]3[C@@H](C(=O)OC)[C@@H]2OC)ccc1OC	1.95% (active)	39.9%	86.8	87	56.9	86.5	88.5%	73.1%	56.5	87.1	60.6	83	48.2%	53.3%	115%	95.3%	67.1%
Cc1ccc2nc(-c3c(N)n[nH]c3CCCO)[nH]c(=O)c2c1	77.2%	91.6%	105	110	106	108	7.26% (active)	115%	103	102	111	101	94.5%	109%	111%	111%	110%
CN1CCN(CCCOc2ccc3nc(Nc4ccc(C(F)(F)F)c(Cl)c4)ccc3c2)CC1	-6.45% (active)	-6.92% (active)	31.3	22.4	41.7	55.5	13.7%	-11.8% (active)	16.3	20.4	39.9		-69.5% (active)	0.975% (active)	-71.1% (active)	-14.3% (active)	-74.9% (active)
O=C1CCCCC=C1C[N+](=O)[O-]	2.57% (active)	60.6%	86.8	104	94.9	99.1	91.6%	61%	107	101	70.3	39.6	84.4%	62.5%		105%	92.9%
